The subject of assay [1] is TRPC4 beta (transient receptor potential cation channel C4), mouse. Kind of assay: activators of mouse TRPC4 channel, confirmation, cell-based, Fluo4 calcium, HEK293 TRPC4beta/mu-opioid, duplicates, 10 µM (AID 2426;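 active means fluorescence ratio normalized to control raised more than 50% in primary screen plus both repeat runs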;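 on activation: percent rise of integrated ratio over buffer wells lacking compound which define 0%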). Conditions: Fluo4 calcium fluorescence, at 10 µM; stronger effect = higher value.
Assay [2] relates to transient receptor potential cation channel C4 beta (TRPC4), mouse. Put plainly: activators of mouse TRPC4 channel, confirmation, cell-based, second round, Fluo4, HEK293 TRPC4beta/mu-opioid, 1 µM (AID 2461;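 active means primary screen active and over 50% activation in each of two duplicate runs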;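 on activation: 0% = wells without test compound as baseline of integrated fluorescence ratio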). The following applies: Fluo4 calcium fluorescence, at 1 µM; stronger effect = higher value.
Assay [3] deals with TRPC4 (transient receptor potential cation channel C4 beta), mouse. Kind of assay: positive allosteric modulators of mouse TRPC4, confirmation, cell-based, second round, Fluo-4, HEK293 TRPC4beta/mu-opioid, 1 µM (AID 2554;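 active means primary screen hit whose fluorescence ratio, in both repeats, exceeds the weak agonist control mean by 3 SD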). The following applies: DAMGO EC20, Fluo-4 calcium flux, at 1 µM; stronger effect = higher value.
Assay [4] deals with TRPC4 beta (transient receptor potential cation channel C4), mouse. Kind of assay: positive allosteric modulators of mouse TRPC4, confirmation, cell-based, Fluo-4, HEK293 TRPC4beta/mu-opioid (AID 2555;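 active means primary screen hit whose calcium fluorescence ratio, in both repeats, exceeds the weak agonist control mean by 3 SD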). Conditions: DAMGO EC20, Fluo-4 calcium flux, at 10 µM; stronger effect = higher value.
Assay [5] has as its target Short transient receptor potential channel 4 (Mus musculus) (UniProt Q9QUQ5). Put plainly: inhibitors of mouse TRPC4 channel, confirmation, cell-based, Fluo4, HEK293 TRPC4beta/mu-opioid (AID 2636;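 active means calcium signal cut by more than 3 SD below the full-agonist control yet still positive, in both repeats and the earlier primary screen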). Conditions: DAMGO, Fluo4 calcium flux, at 10 µM; stronger effect = higher value.
Assay [6] has the same target. Kind of assay: inhibitors of mouse TRPC4 channel, confirmation, cell-based, second round, Fluo4, HEK293 TRPC4beta/mu-opioid, 1 µM (AID 2637;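 active means calcium signal ratio cut to more than 3 SD under the fully stimulated control mean yet still positive, in both repeats and the primary screen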;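 on inhibition: percent of integrated ratio relative to wells lacking test compound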). Conditions: Fluo4 calcium flux, DAMGO, at 1 µM; stronger effect = higher value.
For assay [7] the target is unchanged. Kind of assay: mouse TRPC4 channel activators, dose response, cell-based, HEK293 TRPC4/mu-opioid, Fluo-4 calcium (AID 434937).
Assay [8] has the same target. Put plainly: TRPC4 positive allosteric modulators, dose response, cell-based, HEK293 TRPC4/mu-opioid, Fluo-4 calcium, EC20 DAMGO (AID 434941;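 active means earlier screen potentiator hit that boosts the TRPC4 ion channel at some dose, with a dose response; inactive means no potentiation, no dose response, or not a prior hit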;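 further: calcium entry triggered by an EC20 dose of DAMGO at the co-expressed mu-opioid receptor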).
For assay [9] the target is unchanged. Put plainly: mouse TRPC4 channel inhibitors, dose response, cell-based, HEK293 TRPC4/mu-opioid, Fluo-4 calcium (AID 434942;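 active means primary screen inhibitor hit that blocks the TRPC4 channel at some tested dose, yielding a dose curve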).
Assay [10] deals with Short transient receptor potential channel 6 (Mus musculus) (UniProt Q61143). Kind of assay: inhibition of mouse TRPC6 channel, confirmation, selectivity assay for TRPC4 inhibitor project, cell-based, HEK293, membrane potential dye, duplicate (AID 434948;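 active means active in primary screen and both duplicates, each dropping signal beyond three positive-control SD with fluorescence still positive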). The following applies: HEK293 TRPC6, membrane potential dye fluorescence, at 10 µM, stimulated with maximal-effect acetylcholine; stronger effect = higher value.
Short transient receptor potential channel 6 (Mus musculus), sequence (Q61143 whole entry, looked up): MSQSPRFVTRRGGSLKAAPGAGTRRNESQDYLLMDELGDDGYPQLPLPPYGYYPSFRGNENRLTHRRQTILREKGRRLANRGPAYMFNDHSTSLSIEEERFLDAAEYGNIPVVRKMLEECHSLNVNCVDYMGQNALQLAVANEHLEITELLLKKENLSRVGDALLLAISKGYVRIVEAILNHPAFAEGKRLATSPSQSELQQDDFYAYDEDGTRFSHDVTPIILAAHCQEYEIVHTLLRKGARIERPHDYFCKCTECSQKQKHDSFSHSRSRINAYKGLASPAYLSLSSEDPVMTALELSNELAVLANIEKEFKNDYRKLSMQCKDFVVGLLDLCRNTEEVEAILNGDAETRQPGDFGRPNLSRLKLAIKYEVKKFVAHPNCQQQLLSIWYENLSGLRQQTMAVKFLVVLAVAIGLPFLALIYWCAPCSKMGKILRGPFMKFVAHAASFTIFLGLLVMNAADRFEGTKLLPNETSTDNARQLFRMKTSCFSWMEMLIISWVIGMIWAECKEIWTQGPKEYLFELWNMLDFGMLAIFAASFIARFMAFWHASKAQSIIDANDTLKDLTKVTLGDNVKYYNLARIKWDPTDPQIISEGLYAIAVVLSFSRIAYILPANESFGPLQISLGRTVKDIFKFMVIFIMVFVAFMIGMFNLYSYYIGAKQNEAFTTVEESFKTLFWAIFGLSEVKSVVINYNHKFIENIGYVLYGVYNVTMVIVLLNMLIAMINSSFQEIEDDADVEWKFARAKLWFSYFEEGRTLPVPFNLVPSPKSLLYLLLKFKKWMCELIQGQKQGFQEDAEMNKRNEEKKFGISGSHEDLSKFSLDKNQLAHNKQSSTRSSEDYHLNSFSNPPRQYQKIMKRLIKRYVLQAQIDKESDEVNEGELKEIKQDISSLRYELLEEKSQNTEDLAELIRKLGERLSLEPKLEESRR

For assay [11] the target is unchanged. Put plainly: activation of mouse TRPC6 channel, confirmation, selectivity assay for TRPC4 activator project, cell-based, HEK293, membrane potential dye, duplicate (AID 434950;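 active means membrane potential signal rise above negative control mean plus 3 SD in both duplicates, also active in the earlier TRPC4 screen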;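 on activation: 0% = buffer only wells and 100% = acetylcholine maximal-effect wells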). The following applies: HEK293 TRPC6, membrane potential fluorescence, at 10 µM; stronger effect = higher value.
For assay [12] the target is unchanged. Put plainly: TRPC6 potentiation by TRPC4 potentiator hits, confirmation, selectivity assay for TRPC4 potentiator project, HEK293 cells, membrane potential dye, duplicate (AID 434952;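 active means compound raising the membrane signal above positive-control mean plus 3 SD in both repeats, and a primary screen hit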). Conditions: HEK293 TRPC6, membrane potential dye fluorescence, at 10 µM, maximal acetylcholine added after compound; stronger effect = higher value.
The target of assay [13] is Short transient receptor potential channel 4 (Mus musculus) (UniProt Q9QUQ5). Kind of assay: calcium flux activators in TRPC4/5HT1a cells, counter-screen for TRPC4 activator project, cell-based, second counter screen, HEK293 TRPC4/5HT1a, Fluo-4 (AID 434977;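 active means calcium signal rise above buffer-control mean plus 5 SD in both duplicates, and also a hit in the primary screen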;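 on activation: plate controls were assay buffer for no effect and maximal serotonin response for full effect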). The following applies: Fluo-4 calcium flux, at 10 µM; stronger effect = higher value.
Short transient receptor potential channel 4 (Mus musculus), sequence (Q9QUQ5 whole entry, looked up): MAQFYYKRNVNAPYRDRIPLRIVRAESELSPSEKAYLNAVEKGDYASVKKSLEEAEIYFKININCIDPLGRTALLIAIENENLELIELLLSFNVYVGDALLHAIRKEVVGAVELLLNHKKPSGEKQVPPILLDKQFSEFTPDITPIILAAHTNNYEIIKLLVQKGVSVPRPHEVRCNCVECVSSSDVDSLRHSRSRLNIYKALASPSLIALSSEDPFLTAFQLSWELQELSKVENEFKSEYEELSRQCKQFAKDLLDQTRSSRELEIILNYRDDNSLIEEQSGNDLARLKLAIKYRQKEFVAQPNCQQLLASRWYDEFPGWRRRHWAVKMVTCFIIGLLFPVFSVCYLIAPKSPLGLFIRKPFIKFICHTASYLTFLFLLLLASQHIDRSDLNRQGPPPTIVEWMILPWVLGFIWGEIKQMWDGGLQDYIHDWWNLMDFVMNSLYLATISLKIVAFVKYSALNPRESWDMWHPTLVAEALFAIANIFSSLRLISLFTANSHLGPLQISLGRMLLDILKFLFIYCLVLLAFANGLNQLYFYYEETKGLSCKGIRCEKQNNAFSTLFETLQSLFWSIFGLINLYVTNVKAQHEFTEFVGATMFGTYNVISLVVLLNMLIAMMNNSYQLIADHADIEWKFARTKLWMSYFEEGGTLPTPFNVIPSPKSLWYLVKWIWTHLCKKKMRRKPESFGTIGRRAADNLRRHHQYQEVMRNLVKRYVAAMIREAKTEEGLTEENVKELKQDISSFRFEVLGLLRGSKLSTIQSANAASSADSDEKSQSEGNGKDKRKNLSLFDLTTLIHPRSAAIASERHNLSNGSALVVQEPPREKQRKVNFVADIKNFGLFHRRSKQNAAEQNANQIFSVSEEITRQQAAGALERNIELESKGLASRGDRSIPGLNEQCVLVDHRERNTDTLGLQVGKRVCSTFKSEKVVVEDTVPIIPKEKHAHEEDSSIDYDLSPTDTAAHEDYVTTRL
Assay [14] can be described thus: calcium flux inhibitors in TRPC4/5HT1a cells, confirmation, counter-screen for TRPC4 inhibitor project, cell-based, second counter screen, HEK293 TRPC4/5HT1a, Fluo-4 (AID 434978;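 active means primary screen active whose calcium signal fell more than 3 SD beyond the full-serotonin control mean in both duplicate plates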;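 on outcome: serotonin given first at submaximal then at maximal dose after compound preincubation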). Conditions: Fluo-4 calcium flux, at 10 µM, serotonin added to trigger calcium flux; stronger effect = higher value.
The test system of assay [15] is TRPC4 (mouse), co-expressed with 5HT1a in HEK293. Put plainly: calcium flux potentiators in TRPC4/5HT1a cells, confirmation, counter-screen for TRPC4 potentiator project, cell-based, second counter screen, HEK293 TRPC4/5HT1a, Fluo-4 (AID 434979;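 active means signal rise over 3 SD above mean of control wells given weak agonist, in both repeats and first screen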). The following applies: Fluo-4 calcium flux, at 10 µM, serotonin added at its EC20 dose; stronger effect = higher value.
The nature of assay [16]: calcium flux activation in mu-opioid HEK293 cells, confirmation, counter-screen for TRPC4 activator project, cell-based, HEK293 mu-opioid receptor line (AID 449723;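 active means hit in primary screen, with calcium signal over 5 SD above buffer well mean in both duplicates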;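 further: counter screen cells carry the mu-opioid receptor alone and lack TRPC4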). The following applies: Fluo-4 calcium fluorescence, at 10 µM; stronger effect = higher value.
A short description of assay [17]: calcium flux enhancement in mu-opioid HEK293 cells, confirmation, counter-screen for TRPC4 allosteric potentiator project, cell-based, HEK293 mu-opioid receptor line (AID 449724;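 active means calcium signal rise more than 3 SD above the low-dose agonist control mean, in both duplicate plates and the primary screen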;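 further: HEK293 cells carrying mu-opioid receptor only with no TRPC4 channel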). Conditions: Fluo-4 calcium flux, at 10 µM, compound added before EC20 DAMGO stimulus; stronger effect = higher value.

For some assays here: Results with a measured potency or affinity are listed apart. Calls of active or inactive are those of the source.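 How the source made its calls, unless noted: active means primary screen activator hit with a dose response curve and TRPC4 channel activation at any tested dose; inactive means no activation, no dose response, or not a primary hit.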

Take `O=C(NCCCN1CCCC1=O)c1ccc(CNS(=O)(=O)c2ccc(F)cc2)cc1`: the result in assay [1], in assay [2], in assay [3], in [4], in assay [5] and in assay [6] was inactive. Besides, the result in assay [7], in assay [8], in [9], in [10], in assay [11] and in [12] was inactive. Also, the outcome in [13], in assay [14], in assay [16] and in [17] was inactive. The potentiation in [15] was 14.7% (active).

For `Cc1ccc(C2N(c3cccc(Cl)c3)C(=O)C3CCCN32)o1` (stereo unspecified), the result in assay [1], in assay [2], in assay [5], in assay [6], in assay [7] and in assay [8] was inactive. The outcome in assay [9], in assay [10], in assay [11], in [12], in [13] and in [14] was inactive. Further, the outcome in [16] and in assay [17] was inactive. The potentiation in assay [3] is 19% (active); in assay [4] it was 16% (active); in assay [15], 13.4% (active).

Consider `CCOc1ccc(OCC(O)CNC2CCN(Cc3ccccc3)CC2)cc1` (stereo unspecified), for which the activation in assay [1] was 144% (active); in assay [2], 94% (active); in [11], 83% (active); in [13], 35.4% (active). The outcome in [3], in [4], in assay [6], in [7], in [8] and in assay [9] was inactive. For the same molecule, the result in assay [12], in assay [15], in assay [16] and in assay [17] was inactive. Also, the inhibition is 36% (active) in [5], 34.5% (active) in assay [10] and 25.6% (active) in [14].

For `Cn1c2ccccc2c(=O)c2c(=O)n(-c3ccccc3)c(-c3ccc(C(C)(C)C)cc3)nc21`, the result in assay [1], in [2], in assay [3], in [4], in [5] and in assay [6] was inactive. For the same molecule, the outcome in assay [7], in [8], in [9], in [10], in assay [11] and in assay [12] was inactive. Besides, the outcome in [13], in assay [14], in [15], in assay [16] and in assay [17] was inactive.

On to `COc1ccc(C(=O)CCC(=O)Nc2cccc(Cl)c2)cc1`, for which the outcome in assay [1], in assay [2], in assay [3], in assay [5], in assay [6] and in assay [7] was inactive. Further, the result in assay [8], in assay [9], in assay [10], in [11], in assay [12] and in assay [13] was inactive. The result in [14], in assay [16] and in assay [17] was inactive. Besides, the potentiation in [4] was 10% (active); in [15] it was 22.1% (active).

On to `CCOC(=O)C1=C(N)OC2=C(C(=O)CC(C)(C)C2)C1c1ccc(CC)s1` (stereo unspecified), for which the outcome in [1], in [2], in [3], in [4], in assay [5] and in assay [6] was inactive. The result in assay [7], in [8], in assay [9], in assay [10], in [11] and in [12] was inactive. In addition, the result in assay [13], in assay [14], in assay [16] and in assay [17] was inactive. Further, the potentiation in assay [15] was 27.5% (active).

Consider `Oc1ccccc1-c1cc(-c2ccco2)[nH]n1`, for which the result in assay [1], in assay [2], in [3], in [4], in assay [5] and in [6] was inactive. Moreover, the outcome in assay [7], in [8], in assay [9], in [10], in [11] and in assay [12] was inactive. Moreover, the outcome in assay [13], in assay [14], in [15], in [16] and in assay [17] was inactive.

Turning to `CCOc1cc(S(=O)(=O)N2CCN(C(=O)c3ccco3)CC2)ccc1F`, the outcome in assay [1], in [2], in [3], in assay [5], in assay [6] and in [7] was inactive. Further, the outcome in assay [8], in assay [9], in assay [10], in assay [11], in assay [12] and in assay [13] was inactive. Also, the outcome in [14], in [16] and in assay [17] was inactive. For the same molecule, the potentiation in assay [4] was 12% (active); in assay [15] it was 32% (active).

For the molecule `CCOc1ccc(NS(=O)(=O)c2ccc(NC(=S)NC(=O)CC(C)C)cc2)cc1`, the result in assay [1], in assay [2], in assay [3], in assay [5], in [6] and in [7] was inactive. In addition, the outcome in assay [8], in [9], in assay [10], in assay [11], in [12] and in assay [13] was inactive. Moreover, the outcome in [14], in [16] and in assay [17] was inactive. The potentiation in assay [4] is 15% (active); in assay [15], 6.51% (active).

In the case of `CCn1c(C2CC(=O)N(Cc3ccccc3)C2)nc2ccccc21` (stereo unspecified), the result in [1], in assay [2], in assay [3], in assay [5], in assay [6] and in assay [7] was inactive. Besides, the outcome in assay [8], in assay [9], in assay [10], in assay [11], in [12] and in assay [13] was inactive. The result in assay [14], in assay [16] and in assay [17] was inactive. For the same molecule, the potentiation is 11% (active) in [4] and 23.9% (active) in assay [15].

Consider `NC(N)=NN=C1CCC(c2ccccc2)CC1` (stereo unspecified), for which the outcome in assay [1], in [2], in assay [3], in [4], in assay [5] and in assay [6] was inactive. The result in [7], in assay [8], in assay [9], in [10], in assay [11] and in assay [12] was inactive. The result in assay [13], in [14], in [15], in assay [16] and in assay [17] was inactive.

Take `COc1ccccc1N(C(=O)c1snc(C(N)=O)c1N)C(C(=O)NCc1ccccc1)c1ccc(O)cc1` (stereo unspecified): the outcome in assay [1], in assay [2], in assay [3], in assay [4], in [7] and in assay [8] was inactive. Besides, the outcome in assay [9], in assay [10], in assay [11], in assay [12], in assay [13] and in [15] was inactive. Moreover, the outcome in assay [16] and in assay [17] was inactive. Besides, the inhibition in [5] is 91% (active); in assay [6] it was 51% (active); in assay [14], 26.4% (active).

Turning to `CCCc1ccc(OCc2ccc(C(=O)N3CCSCC3)o2)cc1`, the result in assay [1], in [2], in assay [3], in assay [5], in [6] and in assay [7] was inactive. The result in [8], in assay [9], in assay [10], in assay [11], in assay [12] and in [13] was inactive. The outcome in assay [14], in assay [16] and in [17] was inactive. The potentiation in assay [4] is 36% (active); in [15], 30.2% (active).

The values above are taken from PubChem BioAssay.
